# Compound activity: PubChem BioAssay, Broad Institute
# NOMO-1 viab: NOMO-1 AML cell viability reduction, primary screen, STK33 inhibitor project, CellTiter-Glo luminescence; AID 2330, 2010; hit rate 7.5% among 37,000; inhibition, % (concentration not given with the values); NOMO-1 AML viability, 72 h; in the data active = inhibition above about 80%
# PD-1 reverse act: activators reversing PD-1 mediated T-cell inhibition, primary screen, luminescence, primary human CD4 T cells, PD-L1 beads | 29,000 tested, under 10 active | activation, % (no concentration beside the values) | CellTiter-Glo 96 h; call rule not given here;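 also: 0% = median vehicle wells and 100% = positive control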
# Shh pathway inh: Hedgehog pathway signaling inhibitors, primary screen, luminescence, Shh-LIGHT2 cells, Gli-luciferase | Shh-LIGHT2 Gli-luciferase reporter, 30 h | inhibition, % (test concentration not listed) | hit rate 2.1% among 22,000 | AID 2313, 2010;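 active = mean inhibition across valid replicates above about 65%, limit read from the data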;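 also: pathway switched on by Shh-conditioned medium diluted 1 in 25 in low serum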
# MITF inh: inhibitors of MITF, primary screen, MITF inhibitor project, cell-based, luminescence; TRPM1 promoter luciferase, 24 h; hit rate 0.28% among 37,000; inhibition, % (test concentration not listed); AID 2240, 2010; in the data active = inhibition above about 85%;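 also: human melanocyte line stably carrying TRPM1 promoter luciferase reporter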
# The depositor's hits bear a star; / = not tested or not shown. Hits are enriched below; roughly 7.8% of the tested compounds scored in any of these assays.
SMILES,NOMO-1 viab,PD-1 reverse act,Shh pathway inh,MITF inh
C[C@H](CO)N1C[C@H](C)[C@H](CN(C)Cc2ccc(C(=O)Nc3ccccc3N)cc2)Oc2c(NC(=O)Nc3ccc(C(F)(F)F)cc3)cccc2C1=O,60,-2,/,-19
Cn1c(SCc2ccc(C(F)(F)F)cc2)nnc1-c1ccc(OCC(F)(F)F)nc1,28,0,74*,26
CC1=CC(=O)C2C(C)(C)CCC[C@]2(C)[C@@]1(O)CCc1ccoc1 (some centres not stated),96*,/,30,13
C[C@H]1CN([C@@H](C)CO)C(=O)c2cccc(NC(=O)c3ccc(-c4nccs4)cc3)c2O[C@H]1CN(C)S(=O)(=O)c1ccc(Cl)cc1,9,1,93*,-16
N/C(=N/C(=S)Nc1ccccc1)N1CCOCC1,8,2,-36,-26
COc1ccc(S(=O)(=O)Nc2cccc3c2O[C@@H](CN(C)Cc2ccc(C(F)(F)F)cc2)[C@@H](C)CN([C@H](C)CO)C3=O)cc1,96*,-3,-5,26
C[C@@H]1CN([C@H](C)CO)C(=O)c2cccc(NC(=O)Nc3ccc4c(c3)OCO4)c2O[C@H]1CN(C)Cc1ccc(C(F)(F)F)cc1,104*,/,3,28
C[C@H]1CN([C@@H](C)CO)C(=O)Cc2cc(NC(=O)CCC(F)(F)F)ccc2O[C@@H]1CN(C)Cc1ccc(-c2ccccc2)cc1,97*,/,7,32
COc1ccc(CCNC(=O)CSc2nc3ccccc3nc2N2CCCC2)cc1OC,35,0,-39,5
CCOC(=O)c1cnc(SCC(=O)Nc2ccc(F)c(F)c2F)nc1N,5,2,/,10
C[C@@H]1CN([C@H](C)CO)C(=O)c2cc(NS(=O)(=O)c3ccc(F)cc3)ccc2O[C@H]1CN(C)Cc1ccc(C(=O)Nc2ccccc2N)cc1,58,-2,/,-3
c1csc(-c2nnc(CSc3cccc4cccnc34)o2)c1,112*,-6,/,-30
COc1ccc(N2CCc3c(C)c(C#N)c4nc5ccccc5n4c32)cc1,114*,-1,6,22
C[C@H](CO)N1C[C@H](C)[C@H](CN(C)C(=O)Nc2cccc3ccccc23)Oc2ccc(NC(=O)Cc3cn(C)c4ccccc34)cc2C1=O,88*,-2,-37,35
Cc1ccc(S(=O)(=O)N(C)C[C@H]2Oc3c(NC(=O)c4ccc(-c5nccs5)cc4)cccc3C(=O)N([C@@H](C)CO)C[C@H]2C)cc1,6,-1,1,13
COc1ccc2oc(=O)c(-c3cnc(C)s3)cc2c1,12,1,/,-21
COc1ccc(NC(=O)Nc2cccc3c2O[C@@H](CN(C)S(=O)(=O)c2ccc(C)cc2)[C@@H](C)CN([C@H](C)CO)C3=O)cc1,11,-3,94*,-19
O=C(CC1Sc2ncnn2C1=O)Nc1ccc(Cl)cc1 (configuration not stated),107*,/,/,0
C[C@H]1CN([C@@H](C)CO)C(=O)Cc2cc(NC(=O)Nc3ccc(F)cc3)ccc2O[C@@H]1CN(C)Cc1ccc(-c2ccccc2)cc1,106*,3,-68,-11
CC1(C)CC[C@@]2(C(=O)O[C@@H]3O[C@H](CO)[C@@H](O)[C@H](O)[C@H]3O)C(C1)C1=CCC3[C@@]4(C)CC[C@@H](O[C@@H]5O[C@H](CO)[C@@H](O)[C@H](O)[C@H]5O[C@@H]5O[C@H](CO)[C@@H](O)[C@H](O)[C@H]5O)C(C)(C)C4CC[C@@]3(C)[C@]1(C)C[C@H]2O (some centres not stated),7,2,-39,-4
CC(C)NC(=O)Nc1cccc2c1O[C@H](CN(C)Cc1ccc(Oc3ccccc3)cc1)[C@@H](C)CN([C@H](C)CO)C2=O,89*,-3,21,37
Cc1ccc(S(=O)(=O)NC(C)C(=O)Nc2ccc(C)c(Cl)c2)cc1 (configuration not stated),21,/,/,7
COC(=O)C1=C(Nc2ccc(F)cc2F)CSC1,-1,-1,-1,-27
CCn1c(SCC(=O)Nc2cccc(C(F)(F)F)c2)nnc1-c1ccco1,18,0,/,9
C[C@@H]1C[C@@H](O)C2[C@@](C)(CO)CCC[C@]2(C)[C@@]1(O)CCc1ccoc1 (some centres not stated),26,0,-3,-7
SMILES,NOMO-1 viab,PD-1 reverse act,Shh pathway inh,MITF inh
CCOC(=O)c1ccccc1NC(=O)C(C)Oc1ccc2c(C)cc(=O)oc2c1 (configuration not stated),104*,/,/,15
Cc1ccc(S(=O)(=O)N(C)C[C@H]2Oc3ccc(NC(=O)NC4CCCCC4)cc3CC(=O)N([C@H](C)CO)C[C@H]2C)cc1,22,/,18,7
CC(C)(C)OC(=O)N1CCN(Cc2ccccc2)CC1,-7,0,4,31
O=C(CC1(O)C(=O)N(Cc2cccc3ccccc23)c2ccccc21)c1ccco1 (configuration not stated),111*,/,/,21
O=C(CSc1nc(C(F)(F)F)cc(=O)[nH]1)Nc1ccc(F)cc1,-18,2,/,-5
C[C@H](CO)N1C[C@H](C)[C@H](CN(C)S(=O)(=O)c2ccc(F)cc2)Oc2c(NC(=O)Nc3ccccc3)cccc2C1=O,17,-1,100*,-14
C[C@@H]1CN([C@@H](C)CO)C(=O)c2cc(NS(=O)(=O)c3ccc(Cl)cc3)ccc2O[C@@H]1CN(C)Cc1ccc(C(F)(F)F)cc1,123*,-2,29,38
C[C@H]1CN([C@@H](C)CO)C(=O)Cc2cc(NC(=O)Nc3ccc4c(c3)OCO4)ccc2O[C@H]1CN(C)S(=O)(=O)c1ccc(Cl)cc1,127*,/,38,58
Cc1cccnc1NC(=S)Nc1ccc(S(N)(=O)=O)cc1,14,/,/,-71
C[C@H](CO)N1C[C@H](C)[C@@H](CN(C)Cc2ccc(C(=O)Nc3ccccc3N)cc2)Oc2ccc(NC(=O)Cc3ccccc3)cc2C1=O,4,-1,/,-18
CC1CCc2c(sc3ncnc(SCCOc4ccccc4)c23)C1 (configuration not stated),-13,4,/,-50
C[C@@H]1CN([C@H](C)CO)C(=O)c2cc(NC(=O)Nc3ccc(C(F)(F)F)cc3)ccc2O[C@H]1CN(C)S(=O)(=O)c1cccs1,45,-7,/,-16
COC1=CC(=O)OC(CCc2ccc(OC)c(OC)c2)C1 (configuration not stated),-14,/,-1,-7
N#CCCN(CC1CCCO1)C(=S)NC1CC2C=CC1C2 (configuration not stated),21,0,-7,-33
C[C@H](CO)N1C[C@H](C)[C@H](CN(C)Cc2ccc(Cl)c(Cl)c2)Oc2c(NC(=O)c3nc4ccccc4s3)cccc2C1=O,104*,-5,-32,8
C/C(=C\c1ccc(C(=O)O)cc1)c1ccc2c(c1)C(C)(C)CCC2(C)C,68,6,66*,-27
COc1ccc2cc3[n+](cc2c1OC)CCc1cc2c(cc1-3)OCO2,110*,0,17,51
O=c1cc(-c2ccc(O)c(O)c2)oc2c(C3O[C@H](CO)[C@H](O)[C@H](O)[C@H]3O)c(O)cc(O)c12 (some centres not stated),/,/,0,/
